# Results filed as inconclusive are left out. Active and inactive are the calls of the source. Calls follow the shape of the full dose curve.
# Test: p53 small molecule agonists, cell-based qHTS assay with rat liver microsomes: qHTS cell viability counter screen (AID 1963580); also: nearly all actives have a fitted effect of over 45% in size
# Settings: p53RE-bla HCT-116 + rat microsomes, ATP viability, 16 h; series mostly up to 66 µM; activity change, negative = cytotoxicity: at the top concentration
# Description: National Center for Advancing Translational Sciences [NCATS]
# Division of Preclinical Innovation [DPI]
# U.S. Environmental Protection Agency [EPA]
# National Institutes of Environmental Health Sciences [NIEHS]
# National Toxicology Program [NTP]
# U.S. Food and Drug Administration [FDA]
# p53, a tumor suppressor protein, is activated following cellular insult, including DNA damage and other cellular stresses. The activation of p53 regulates cell fate by inducing DNA repair, cell cycle arrest, apoptosis, or cellular senescence. The activation of p53, therefore, is a good indicator of DNA damage and other cellular stresses. The CellSensor p53RE-bla HCT-116 cell line contains a stably integrated beta-lactamase reporter gene under control of the p53 response elements. The activation of the reporter gene under culture conditions can be detected by fluorescence intensity. This cell line was used to screen the Tox21 10K compound library in the condition of presence of rat liver microsomes and to identify agonists that activate the p53 signaling pathway after in vitro metabolic activation (Ooka et al., Archive of Toxicology 96:1975-1987, 2022). The cytotoxicity of the Tox21 compound library against the p53 RE-bla HCT-116 cell line was tested in parallel by measuring the intra cellular ATP content in the same wells.
# Tox21 Assay Protocol Summary:
# The p53RE-bla cells were dispensed at 4,000cells/3ul/well in 1536-well black-clear bottom plates. After the assay plates were incubated at 37 C, 5% CO2 incubator for 5 hours, 23 nL of compounds dissolved in DMSO, positive controls or DMSO only was transferred to the assay plate. Following compound addition, 3 uL of rat liver microsomes (Molecular Toxicology, Boone, NC) at final concentration of 0.5 mg/mL and 1uL of B-Nicotinamide adenine dinucleotide 2'-phosphate (NADPH) at final concentration of 0.5 mg/mL were transferred to the assay plate. The plates were incubated at 37 C for 16 hours. 1 uL of LiveBLAzer detection mixture was added to each well and the plates were incubated at room temperature in the dark for 2 h. Fluorescence intensity at 460 and 530 nm emission and 405 nm excitation were measured by an Envision plate reader. For cell viability readout that measures cytotoxicity, 4 ul/well of CellTiter-Glo reagent was added into the assay plates using a Flying Reagent Dispenser. After 30 min incubation at room temperature, the luminescence intensity in the plates was measured using a ViewLux plate reader.
# % is scaled to controls: 0 for no effect and ±100 for the full control effect.
row,Compound,"activity change, negative = cytotoxicity"
1,CC(C)(O)c1ccc(CNC(=O)c2cccnc2Oc2ccc(F)cc2)cc1,-2.84% (inactive)
2,N#Cc1cc2ccccc2c2ccccc12,-10.6% (inactive)
3,CC(CCc1ccc(O)cc1)NCCc1ccc(O)c(O)c1 (stereo not given),1.32% [at 30.3 µM] (inactive)
4,Oc1cccc2[nH]ccc12,8.15% [at 30.3 µM] (inactive)
5,CC1(C)CC(OC(=O)CCCCCCCCC(=O)OC2CC(C)(C)NC(C)(C)C2)CC(C)(C)N1,20.2% [at 13.5 µM] (inactive)
6,CC(C)(C#N)Nc1nc(Cl)nc(NC2CC2)n1,9.93% (inactive)
7,Cc1occc(=O)c1OC(=O)C(C)C,-19.2% (inactive)
8,Cc1nc2n(c(=O)c1CCN1CCC(c3noc4cc(F)ccc34)CC1)CCCC2,-4.29% [at 30.3 µM] (inactive)
9,NC(=O)CC[C@@H]1NC(=O)[C@H](Cc2ccccc2)NC(=O)[C@H](Cc2ccc(O)cc2)NC(=O)CCSSC[C@@H](C(=O)N2CCC[C@H]2C(=O)N[C@@H](CCCN=C(N)N)C(=O)NCC(N)=O)NC(=O)[C@H](CC(N)=O)NC1=O,-6.27% [at 30.3 µM] (inactive)
10,Nc1c2c(nc3c1CCC3)CCCC2,-2.81% [at 30.3 µM] (inactive)
11,C/C=C(/C(=C/C)c1ccc(O)cc1)c1ccc(O)cc1,-1.14% [at 30.3 µM] (inactive)
12,COc1ccccc1N1CCN(CCCNc2cc(=O)n(C)c(=O)n2C)CC1,0.174% [at 30.3 µM] (inactive)
13,O=C(O)c1c(Cl)cccc1Cl,-2.04% (inactive)
14,O=Cc1c2ccccc2c(Cl)c2ccccc12,8.12% [at 30.3 µM] (inactive)
15,Oc1cn2c(n1)Nc1ccc(Cl)c(Cl)c1C2,-5.66% [at 13.5 µM] (inactive)
16,CCC(CC)(CC(=O)Nc1cccc(/C=C/c2nc(C3CCC3)cs2)c1)C(=O)O,-10.2% [at 30.3 µM] (inactive)
17,FC(F)(F)C(F)(F)C(F)(F)C(F)(F)CCI,4.76% [at 30.3 µM] (inactive)
18,CCCCCCCCCOC(=O)c1ccccc1C(=O)OCCCCCCCCC,-0.468% (inactive)
19,C#CCN[C@@H]1CCc2ccccc21,1.39% [at 30.3 µM] (inactive)
20,C=C1CC[C@H](O)C/C1=C\C=C1/CCC[C@]2(C)[C@@H]([C@H](C)CCCC(C)C)CC[C@@H]12,-22.5% (inactive)

row,Compound,"activity change, negative = cytotoxicity"
1,O=C(/C=C/c1ccccc1)OC/C=C/c1ccccc1,-4.82% (inactive)
2,CCCCOC(=O)[C@@H](C)Oc1ccc(Oc2ccc(C(F)(F)F)cn2)cc1,-5.66% (inactive)
3,CCCCCCC,-1.11% (inactive)
4,CCc1ccc(C(=O)C(C)CN2CCCCC2)cc1 (stereo not given),-7.07% [at 30.3 µM] (inactive)
5,O=C(OCCCCCOC(=O)c1ccccc1)c1ccccc1,0.126% (inactive)
6,Nc1ccc(F)c([N+](=O)[O-])c1,4.38% (inactive)
7,COc1cc(NS(=O)(=O)c2ccc(N)cc2)nc(OC)n1,5.8% [at 30.3 µM] (inactive)
8,CCOC(=O)COc1cc(-n2ncc(C(F)(F)F)c(C)c2=O)c(F)cc1Cl,-1.36% (inactive)
9,Clc1cc(Cl)c(-c2c(Cl)c(Cl)cc(Cl)c2Cl)cc1Cl,0.556% [at 30.3 µM] (inactive)
10,CCCCCCCCCCCc1ccccc1,1.21% (inactive)
11,O=C(O)CCCC[P+](c1ccccc1)(c1ccccc1)c1ccccc1,-0.0125% [at 30.3 µM] (inactive)
12,CCc1cccc(CC)c1,-8.35% (inactive)
13,C/C=C\C/C=C/CCCCCCCCOC(C)=O,-16.9% (inactive)
14,Nc1cccc(S(=O)(=O)O)c1,-0.668% (inactive)
15,CC1=CP(=O)(c2ccccc2)CC1 (stereo not given),-2.3% (inactive)
16,CCOC(=O)C(O)c1ccccc1 (stereo not given),3.31% [at 30.3 µM] (inactive)
17,CCCCCCCCSCc1cc(C)c(O)c(CSCCCCCCCC)c1,5.13% (inactive)
18,CN(C)CCc1c[nH]c2ccc(C[C@H]3COC(=O)N3)cc12,0.536% [at 30.3 µM] (inactive)
19,N#CCc1ccc(Cl)cc1Cl,1.2% (inactive)
20,On1nnc2ccccc21,-11.6% (inactive)

# Source: PubChem BioAssay (Tox21)
